Experimental findings from PubChem BioAssay (NCATS) are described below.

Inconclusive results are not listed. Entries that show only a call come without a potency. Values without a mark were called inactive. Active and inactive are the calls of the source. Calls come from the whole dose curve; as a rule, active = well fitted curve in the direction sought with a large enough effect; inconclusive = small, poorly fitted or top-dose-only effect, or another doubt; inactive = no such curve, though single readings can be large; an effect the other way counts as inactive or inconclusive.

A short description of assay [1]: qHTS Assay for Identifying Gametocytocidal Compounds (AID 743244).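 For max response: actives lower the fluorescent signal which means gametocytes are killed.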 Note: potency is the fitted concentration of half-maximal effect. Conditions: P. falciparum 3D7 stage III-V gametocytes, alamarBlue, 72 h; max response: hits give low values. In outline:
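Viability read-out was resazurin reduction (alamarBlue, 24 h) measured at Ex 525/Em 598 nm. Beforehand, late-stage (III-V) 3D7 P. falciparum gametocytes at 20,000 cells/well were incubated with compound 72 h at 37C under 5% CO2.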
(In general: qHTS replaces the single test concentration by a dilution series.)

A short description of assay [2]: qHTS assay to identify small molecule inhibitors of chordoma cells - UCH-2 (AID 1259356). The note with it: UCH-2 chordoma viability, CellTiter-Glo ATP luminescence, 48 h; series mostly up to 46.1 µM.
Assay [3] can be described thus: qHTS assay to identify small molecule inhibitors of chordoma cells - UCH-1 (AID 1259355). Note: nearly all actives have a fitted effect of over 55% in size. Conditions: UCH-1 chordoma viability, CellTiter-Glo, 48 h, combination, with auranofin plus four topoisomerase inhibitors; series mostly up to 46.1 µM. The method in brief:
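800 cells/well, overnight attach; compounds pinned at 15 concs, then auranofin/camptothecin/doxorubicin/rubitecan/topotecan combo added; 48hr 37 C, 5% CO2; CellTiter-Glo, 30min RT, luminescence.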

As for `CC(=O)O[C@]1(C(C)=O)CC[C@H]2[C@@H]3CCC4=CC(=O)CC[C@]4(C)[C@@]3(F)[C@@H](O)C[C@@]21C`, in assay [1], the max response is 11%. The Potency result in assay [2] is “inactive”. The matching figures for `Nc1c(Br)cc(Br)cc1CNC1CCC(O)CC1` (stereo not given): 19% and “inactive”.

Turning to `CC(C)(C)C(=O)OCOC(=O)[C@@H]1N2C(=O)[C@@H](N=CN3CCCCCC3)[C@H]2SC1(C)C`, in assay [1], the max response is 2.95%. Also, the Potency result in assay [3] is “inactive”. Turning to `CCOC(=O)O[C@]1(C(=O)COC(=O)CC)CC[C@H]2[C@@H]3CCC4=CC(=O)C=C[C@]4(C)[C@H]3[C@@H](O)C[C@@]21C`, the max response in assay [1] is 11.8%. Further, in assay [2], the Potency result was “inactive”. As for `CC(=O)Oc1cc(C)c(OC(C)=O)c2ccccc12`, the Potency in assay [1] is 6.31 µM (active). Also, the Potency entry in assay [2] is “inactive”. As for `O=C(O)c1cc(=O)c2c3nc4ccccc4oc-3cc(=O)c2[nH]1`, in assay [1], the max response is -14.4%. In assay [2], the Potency entry is “inactive”.

Take `CO[C@H]1C[C@@H]2CC[C@@H](C)[C@@](O)(O2)C(=O)C(=O)N2CCCC[C@H]2C(=O)O[C@H]([C@H](C)C[C@@H]2CC[C@@H](OCCO)[C@H](OC)C2)CC(=O)[C@H](C)/C=C(\C)[C@@H](O)[C@@H](OC)C(=O)[C@H](C)C[C@H](C)/C=C/C=C/C=C/1C`: the Potency result in assay [2] was “inactive”.

`CC(C(=O)O)c1ccc(N2Cc3ccccc3C2=O)cc1` (stereo not given): the max response in assay [1] was 8.38%. Moreover, in assay [3], the Potency result was “inactive”. On to `O=C(O)C[C@H](O)C[C@H](O)/C=C/c1c(C2CC2)nc2ccccc2c1-c1ccc(F)cc1`, for which, in assay [1], the max response was 4.27%. The Potency result in assay [2] was “inactive”.

On to `Nc1c(N=Nc2ccc(-c3ccc(N=Nc4cc(S(=O)(=O)O)c5ccccc5c4N)cc3)cc2)cc(S(=O)(=O)O)c2ccccc12`, for which the max response in assay [1] was 13.5%. The Potency result in assay [3] is “inactive”. For `CN(C)CCCN1c2ccccc2C(C)(C)c2ccccc21`, the Potency entry in assay [2] is “inactive”.

Turning to `CO[C@H](C(=O)[C@@H](O)[C@@H](C)O)C1Cc2cc3cc(O[C@H]4C[C@@H](O[C@H]5C[C@@H](O)[C@H](O)[C@@H](C)O5)[C@@H](O)[C@@H](C)O4)c(C)c(O)c3c(O)c2C(=O)[C@H]1O[C@H]1C[C@@H](O[C@H]2C[C@@H](O[C@H]3C[C@](C)(O)[C@H](O)[C@@H](C)O3)[C@H](O)[C@@H](C)O2)[C@H](O)[C@@H](C)O1` (stereo not given in full), the Potency result in assay [2] was “inactive”. On to `CC(=O)N[C@@H](CC(=O)N[C@@H](CCC(=O)O)C(=O)O)C(=O)O`, for which the max response in assay [1] was -4.86%. The Potency result in assay [2] is “inactive”. The matching figures for `CCCC(=O)Nc1ncnc2c1ncn2[C@@H]1O[C@@H]2COP(=O)(O)O[C@H]2[C@H]1OC(=O)CCC`: -2.66% and “inactive”.

Consider `COC(C(=O)C(O)C(C)O)C1Cc2cc3cc(OC4CC(OC5CC(O)C(O)C(C)O5)C(O)C(C)O4)c(C)c(O)c3c(O)c2C(=O)C1OC1CC(OC2CC(OC3CC(C)(O)C(O)C(C)O3)C(O)C(C)O2)C(O)C(C)O1` (stereo not given), for which, in assay [2], the Potency entry is “inactive”.

With `CC[C@@H](C(=O)[C@@H](C)[C@@H](O)[C@H](C)CCc1ccc(C)c(O)c1C(=O)O)[C@H]1O[C@](CC)([C@H]2CC[C@](O)(CC)[C@H](C)O2)C[C@@H]1C`, the Potency in assay [1] is 7.08 µM (active). In addition, the Potency result in assay [2] is “inactive”. As to `N[C@H](C(=O)O)[C@@H]1CC(Cl)=NO1`, the max response in assay [1] was 8.42%. Further, the Potency entry in assay [2] is “inactive”. The matching figures for `CC1(C)S[C@@H]2[C@H](NC(=O)Cc3ccccc3)C(=O)N2[C@H]1C(=O)O`: 14.5% and “inactive”.

Regarding `CCCC(=O)O[C@]1(C(=O)COC(C)=O)CC[C@H]2[C@@H]3C[C@H](F)C4=CC(=O)C=C[C@]4(C)[C@@]3(F)[C@@H](O)C[C@@]21C`, the max response in assay [1] was 9.8%. The Potency entry in assay [2] was “inactive”. For `C=C1CC[C@@H]2[C@](C)(CO)[C@H](O)CC[C@@]2(C)[C@@H]1C/C=C1/C(=O)OC[C@H]1O`, the Potency in assay [1] was 20 µM (active). In addition, the Potency result in assay [2] was “inactive”. Take `C[C@H](CCC(=O)O)[C@H]1CC[C@H]2[C@@H]3[C@H](O)C[C@@H]4C[C@H](O)CC[C@]4(C)[C@H]3CC[C@]12C`: the max response in assay [1] is 11%. Besides, in assay [2], the Potency entry was “inactive”. `CCCCC(=O)O[C@]1(C(=O)CO)[C@H](C)C[C@H]2[C@@H]3CCC4=CC(=O)C=C[C@]4(C)[C@@]3(F)[C@@H](O)C[C@@]21C`: in assay [1], the max response was 12.3%. Further, the Potency result in assay [2] is “inactive”. For the compound `COc1cc2c(cc1O)CCN[C@]21CS[C@@H]2c3c(OC(C)=O)c(C)c4c(c3[C@H](COC1=O)N1[C@@H]2[C@H]2c3c(cc(C)c(OC)c3O)C[C@@H]([C@@H]1O)N2C)OCO4`, in assay [2], the Potency result is “inactive”.

On to `CC(C)NCC1CCc2cc(CO)c([N+](=O)[O-])cc2N1` (stereo not given), for which the max response in assay [1] is -6.43%. In assay [2], the Potency result was “inactive”. Take `C#C[C@]1(O)CC[C@H]2[C@@H]3CCC4=C/C(=N/O)CC[C@@H]4[C@H]3CC[C@@]21CC`: the max response in assay [1] is -2.15%. Also, the Potency result in assay [3] was “inactive”.
